Results as given in PubChem BioAssay (NCI).
Compounds without any hit were thinned out: in the full panel of roughly 79,000, 15% have a hit. The source made the active and inactive calls. No stated cut-off is given here; in the data, active means growth inhibition above about 70%; inactive means the rest.

How the values were obtained:
[1] = NCI Yeast Anticancer Drug Screen. Data for the rad52 strain (AID 147);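 further: 0% = growth of vehicle-treated control cultures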; details: S. cerevisiae rad52 mutant growth inhibition, stronger effect = higher value
Method in brief: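 Inhibition of yeast growth, referenced to vehicle controls, was the measured output for a strain with defective DNA damage repair.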

[2] = NCI Yeast Anticancer Drug Screen. Data for the rad50EPP+ strain (AID 151);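 further: 0% = growth of vehicle-treated control cultures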; details: S. cerevisiae rad50 mutant strain, stronger effect = higher value
Method in brief: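 Genetically defined yeast (rad50EPP+, DNA damage repair alteration) is grown with compound, and inhibition of growth is expressed relative to vehicle-treated controls.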

[3] = NCI Yeast Anticancer Drug Screen. Data for the mgt1 strain (AID 153); details: S. cerevisiae mgt1 mutant growth inhibition, stronger effect = higher value
Method in brief: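 In the mgt1 strain, test compounds were added and growth inhibition was determined relative to vehicle-treated controls.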

[4] = NCI Yeast Anticancer Drug Screen. Data for the rad50 strain (AID 155);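 further: 0% = growth of vehicle-only cultures of the same strain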; details: S. cerevisiae rad50 strain growth inhibition, stronger effect = higher value
Method in brief: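 A DNA repair-deficient yeast mutant serves as the test organism; compound-induced growth inhibition is calculated against vehicle-treated cells.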

[5] = NCI Yeast Anticancer Drug Screen. Data for the mec2-1 strain (AID 157); details: S. cerevisiae mec2-1 strain, stronger effect = higher value
Method in brief: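 Each compound was tested on mec2-1 yeast, a strain altered in DNA damage repair or cell cycle control. Growth inhibition is reported relative to vehicle.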

[6] = NCI Yeast Anticancer Drug Screen. Data for the rad14 strain (AID 159);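 further: 0% = growth of vehicle-treated control cultures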; details: S. cerevisiae rad14 strain growth inhibition, stronger effect = higher value
Method in brief: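 Vehicle-treated cultures served as the baseline for growth inhibition of a DNA repair-mutant yeast strain exposed to each compound.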

[7] = NCI Yeast Anticancer Drug Screen. Data for the sgs1 mgt1 strain (AID 161);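 further: 0% = growth of cultures given vehicle only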; details: S. cerevisiae sgs1 mgt1 strain, stronger effect = higher value
Method in brief: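 Read-out: growth inhibition vs vehicle controls. Cells: mutant yeast strain deficient in DNA damage repair.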

[8] = NCI Yeast Anticancer Drug Screen. Data for the CLN2oe strain (AID 163);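 further: 0% = growth of vehicle-only control cultures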; details: S. cerevisiae CLN2oe strain, stronger effect = higher value
Method in brief: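 First, the altered yeast strain was treated with each compound; second, its growth was measured; finally, inhibition was derived by comparison with vehicle controls.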

[9] = NCI Yeast Anticancer Drug Screen. Data for the cln2 rad14 strain (AID 165);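 further: 0% = growth equal to vehicle treated cultures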; details: S. cerevisiae cln2 rad14 strain, stronger effect = higher value
Method in brief: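 Test compounds were added to cln2 rad14 yeast cultures; inhibition of growth was then determined by comparison with vehicle treatment.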

[10] = NCI Yeast Anticancer Drug Screen. Data for the bub3 strain (AID 167); details: S. cerevisiae bub3 mutant strain, stronger effect = higher value
Method in brief: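 Inhibition values come from growth of compound-treated mutant yeast normalised to vehicle-treated controls.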

[11] = NCI Yeast Anticancer Drug Screen. Data for the wt2 strain (AID 169);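 further: 0% = growth of vehicle-treated yeast cultures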; details: S. cerevisiae wt2 strain growth inhibition, stronger effect = higher value
Method in brief: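 The panel's yeast strains carry defined changes in DNA repair or cell cycle genes. Each strain is grown with compound, and growth loss is scored relative to vehicle.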

[12] = NCI Yeast Anticancer Drug Screen. Data for the mlh1 strain (AID 171);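 further: 0% = growth of vehicle-treated control cultures of the same strain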; details: S. cerevisiae mlh1 strain growth inhibition, stronger effect = higher value
Method in brief: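 Inhibition values reflect reduced yeast growth in the presence of compound, referenced to vehicle controls, using a strain chosen for its alteration in DNA repair or cell cycle control.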

[13] = NCI Yeast Anticancer Drug Screen. Data for the sgs1 strain (AID 173);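 further: 0% = growth of vehicle-only control cultures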; details: S. cerevisiae sgs1 mutant, stronger effect = higher value
Method in brief: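 Vehicle-treated cultures served as reference for growth inhibition of a yeast strain altered in DNA damage repair or cell cycle control after compound exposure.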

[14] = NCI Yeast Anticancer Drug Screen. Data for the mlh1 rad18 strain (AID 175); details: S. cerevisiae mlh1 rad18 strain growth inhibition, stronger effect = higher value
Method in brief: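 Inhibition values reflect reduced growth of mutant yeast versus vehicle-treated controls following compound exposure; the mutations affect DNA damage repair.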

[15] = NCI Yeast Anticancer Drug Screen. Data for the rad18 strain (AID 177); details: S. cerevisiae rad18 mutant growth inhibition, stronger effect = higher value
Method in brief: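 Steps: expose repair-mutant yeast to compound; measure growth; express as inhibition relative to vehicle control.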

[16] = at 5.0 µM (retest, dose inferred, filed as 0.5)
[17] = at 50.0 µM (retest, dose inferred, filed as 5.0)

Measured: growth inhibition

C=C(CN(C)C)C(=O)c1cc(C)ccc1C
active: [1]; at 11.0 µM 85% | [1]; at 33.0 µM 99% | [1]; at 100.0 µM 99% | [2]; at 33.0 µM 80% | [2]; at 100.0 µM 98% | [3]; at 11.0 µM 80% | [3]; at 33.0 µM 99% | [3]; at 100.0 µM 99% | [4]; at 11.0 µM 83% | [4]; at 33.0 µM 98% | [4]; [17] 99% | [4]; at 50.0 µM 99.4% | [4]; at 100.0 µM 99% | [5]; at 11.0 µM 86% | [5]; at 33.0 µM 99% | [5]; [17] 99% | [5]; at 50.0 µM 99.4% | [5]; at 100.0 µM 99% | [6]; at 11.0 µM 80% | [6]; at 33.0 µM 99% | [6]; at 100.0 µM 99% | [7]; [17] 99% | [7]; at 50.0 µM 99.5% | [8]; at 33.0 µM 98% | [8]; at 100.0 µM 98% | [9]; [17] 99% | [9]; at 50.0 µM 99.2% | [10]; at 11.0 µM 90% | [10]; at 33.0 µM 99% | [10]; [17] 99% | [10]; at 50.0 µM 98.8% | [10]; at 100.0 µM 99% | [11]; at 11.0 µM 75% | [11]; at 33.0 µM 99% | [11]; at 100.0 µM 99% | [12]; at 11.0 µM 89% | [12]; at 33.0 µM 99% | [12]; at 100.0 µM 99% | [13]; at 11.0 µM 86% | [13]; at 33.0 µM 99% | [13]; at 100.0 µM 99% | [14]; [17] 99% | [14]; at 50.0 µM 99.2% | [15]; at 11.0 µM 86% | [15]; at 33.0 µM 98% | [15]; at 100.0 µM 99%
inactive: [1]; at 1.2 µM 5% | [1]; at 3.7 µM 32% | [2]; at 1.2 µM 1% | [2]; at 3.7 µM 9% | [2]; at 11.0 µM 32% | [3]; at 1.2 µM 2% | [3]; at 3.7 µM 19% | [4]; at 1.2 µM 4% | [4]; at 3.7 µM 23% | [4]; [16] 24% | [5]; at 1.2 µM 17% | [5]; at 3.7 µM 38% | [5]; [16] 5% | [6]; at 1.2 µM 9% | [6]; at 3.7 µM 21% | [7]; [16] 50% | [8]; at 1.2 µM 10% | [8]; at 3.7 µM 22% | [8]; at 11.0 µM 40% | [9]; [16] 7% | [10]; at 1.2 µM 5% | [10]; at 3.7 µM 28% | [10]; [16] 61% | [11]; at 1.2 µM 3% | [11]; at 3.7 µM 16% | [12]; at 1.2 µM 12% | [12]; at 3.7 µM 32% | [13]; at 1.2 µM 16% | [13]; at 3.7 µM 40% | [14]; [16] 61% | [15]; at 1.2 µM 16% | [15]; at 3.7 µM 37%
